Experiment [1] deals with T1, Mitogen-activated protein kinase 12 (Homo sapiens) (UniProt P53778).
T1 sequence (whole entry): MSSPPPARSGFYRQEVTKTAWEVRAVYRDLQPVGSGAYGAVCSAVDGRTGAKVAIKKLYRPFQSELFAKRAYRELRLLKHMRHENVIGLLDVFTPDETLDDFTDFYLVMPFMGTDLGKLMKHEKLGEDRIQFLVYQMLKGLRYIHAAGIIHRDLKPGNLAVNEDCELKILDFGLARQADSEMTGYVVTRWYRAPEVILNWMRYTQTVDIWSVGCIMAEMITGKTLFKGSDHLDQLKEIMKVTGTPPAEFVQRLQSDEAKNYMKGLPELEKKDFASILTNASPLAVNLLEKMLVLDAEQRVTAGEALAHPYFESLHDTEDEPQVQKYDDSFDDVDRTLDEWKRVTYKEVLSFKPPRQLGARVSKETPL
The following applies: at 1 µM.

The target of experiment [2] is SRSF protein kinase 1 (Homo sapiens) (UniProt Q96SB4). The settings on record: at 0.1 µM.
For experiment [3] the target is unchanged. The following applies: at 1 µM.
Experiment [4] addresses Phosphatidylinositol 4,5-bisphosphate 3-kinase catalytic subunit alpha isoform (Homo sapiens) (UniProt P42336). The settings on record: at 0.1 µM.
Experiment [5] shares this target. The settings on record: at 1 µM.
Experiment [6] concerns the target T2, Phosphatidylinositol 4,5-bisphosphate 3-kinase catalytic subunit delta isoform (Homo sapiens) (UniProt O00329).
T2 sequence (whole entry): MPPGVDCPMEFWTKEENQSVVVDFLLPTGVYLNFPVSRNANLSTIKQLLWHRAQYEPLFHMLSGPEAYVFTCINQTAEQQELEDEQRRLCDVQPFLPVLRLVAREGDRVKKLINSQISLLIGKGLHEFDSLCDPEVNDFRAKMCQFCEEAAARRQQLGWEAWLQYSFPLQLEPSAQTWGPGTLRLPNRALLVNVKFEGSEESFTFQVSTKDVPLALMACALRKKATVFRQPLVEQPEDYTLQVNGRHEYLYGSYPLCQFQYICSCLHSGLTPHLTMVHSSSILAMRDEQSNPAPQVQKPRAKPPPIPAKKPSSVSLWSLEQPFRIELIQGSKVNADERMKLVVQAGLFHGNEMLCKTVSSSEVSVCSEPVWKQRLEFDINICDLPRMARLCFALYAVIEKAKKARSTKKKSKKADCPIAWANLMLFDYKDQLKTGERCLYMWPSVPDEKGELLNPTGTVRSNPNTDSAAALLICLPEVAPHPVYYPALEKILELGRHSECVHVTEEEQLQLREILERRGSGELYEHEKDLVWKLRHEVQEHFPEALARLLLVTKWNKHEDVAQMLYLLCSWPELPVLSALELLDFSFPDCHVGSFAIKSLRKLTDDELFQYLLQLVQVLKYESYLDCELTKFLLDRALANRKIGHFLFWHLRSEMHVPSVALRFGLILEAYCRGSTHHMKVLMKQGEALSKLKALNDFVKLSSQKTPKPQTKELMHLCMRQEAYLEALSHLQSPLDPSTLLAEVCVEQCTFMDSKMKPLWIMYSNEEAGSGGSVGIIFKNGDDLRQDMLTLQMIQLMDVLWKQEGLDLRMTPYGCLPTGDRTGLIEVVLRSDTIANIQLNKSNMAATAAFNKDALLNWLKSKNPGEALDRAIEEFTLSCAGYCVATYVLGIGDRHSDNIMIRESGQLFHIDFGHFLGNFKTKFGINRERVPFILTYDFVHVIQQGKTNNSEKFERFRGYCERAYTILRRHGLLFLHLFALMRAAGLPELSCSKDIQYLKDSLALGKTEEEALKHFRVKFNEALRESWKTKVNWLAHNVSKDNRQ
The following applies: at 0.1 µM.

For experiment [7], the target named is T2, Phosphatidylinositol 4,5-bisphosphate 3-kinase catalytic subunit delta isoform (Homo sapiens). The following applies: at 1 µM.
Experiment [8] has as its target Phosphatidylinositol 4-kinase beta (Homo sapiens) (UniProt Q9UBF8). The settings on record: at 0.1 µM.
Experiment [9] has the same target. The following applies: at 1 µM.
Experiment [10] addresses Sphingosine kinase 1 (Homo sapiens) (UniProt Q9NYA1). The following applies: at 0.1 µM.
Experiment [11] shares this target. The following applies: at 1 µM.
Experiment [12] has as its target T3, Sphingosine kinase 2 (Homo sapiens) (UniProt Q9NRA0).
T3 sequence (whole entry): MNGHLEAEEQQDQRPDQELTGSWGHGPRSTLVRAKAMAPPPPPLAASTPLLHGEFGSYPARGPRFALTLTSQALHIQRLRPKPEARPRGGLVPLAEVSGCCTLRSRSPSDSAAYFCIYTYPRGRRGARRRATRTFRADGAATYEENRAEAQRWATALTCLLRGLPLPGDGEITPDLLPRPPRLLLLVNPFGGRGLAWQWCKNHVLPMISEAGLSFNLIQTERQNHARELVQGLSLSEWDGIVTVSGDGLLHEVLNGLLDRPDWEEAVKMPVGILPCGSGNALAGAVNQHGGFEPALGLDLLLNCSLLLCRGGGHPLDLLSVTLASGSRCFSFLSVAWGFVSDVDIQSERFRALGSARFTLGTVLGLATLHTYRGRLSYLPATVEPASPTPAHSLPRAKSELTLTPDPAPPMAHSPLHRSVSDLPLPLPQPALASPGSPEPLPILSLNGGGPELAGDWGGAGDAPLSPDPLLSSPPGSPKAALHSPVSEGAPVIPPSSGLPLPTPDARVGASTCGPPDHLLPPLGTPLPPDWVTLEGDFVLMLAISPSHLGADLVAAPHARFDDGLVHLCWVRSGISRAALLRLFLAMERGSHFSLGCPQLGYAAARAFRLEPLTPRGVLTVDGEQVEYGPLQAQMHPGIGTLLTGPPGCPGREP
The following applies: at 0.1 µM.

Experiment [13] deals with T3, Sphingosine kinase 2 (Homo sapiens). The settings on record: at 1 µM.
The target of experiment [14] is Casein kinase II subunit alpha (Homo sapiens) (UniProt P68400). The settings on record: at 0.1 µM.
Experiment [15] shares this target. The settings on record: at 1 µM.
The target in experiment [16] is T4, Inhibitor of nuclear factor kappa-B kinase subunit alpha (Homo sapiens) (UniProt O15111).
T4 sequence (whole entry): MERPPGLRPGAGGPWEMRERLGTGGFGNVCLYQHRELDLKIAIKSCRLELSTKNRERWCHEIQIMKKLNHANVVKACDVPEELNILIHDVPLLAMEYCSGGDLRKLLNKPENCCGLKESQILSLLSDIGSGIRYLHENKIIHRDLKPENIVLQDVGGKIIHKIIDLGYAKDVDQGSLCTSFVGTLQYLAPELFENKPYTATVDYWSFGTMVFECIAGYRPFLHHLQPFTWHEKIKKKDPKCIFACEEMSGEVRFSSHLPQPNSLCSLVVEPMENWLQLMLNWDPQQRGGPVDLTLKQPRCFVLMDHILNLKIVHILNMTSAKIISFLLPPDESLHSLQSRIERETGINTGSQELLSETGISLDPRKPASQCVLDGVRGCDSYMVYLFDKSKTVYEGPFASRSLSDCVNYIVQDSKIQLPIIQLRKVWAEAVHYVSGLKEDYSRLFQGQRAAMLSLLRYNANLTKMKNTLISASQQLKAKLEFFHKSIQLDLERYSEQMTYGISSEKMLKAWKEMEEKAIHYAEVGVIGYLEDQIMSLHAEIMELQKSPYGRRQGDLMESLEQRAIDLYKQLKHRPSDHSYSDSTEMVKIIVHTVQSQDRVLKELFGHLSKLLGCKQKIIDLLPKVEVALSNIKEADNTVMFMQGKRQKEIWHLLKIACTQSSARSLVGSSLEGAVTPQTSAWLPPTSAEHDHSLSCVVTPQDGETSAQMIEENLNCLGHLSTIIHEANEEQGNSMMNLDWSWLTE
The settings on record: at 0.1 µM.

Experiment [17] concerns the target T4, Inhibitor of nuclear factor kappa-B kinase subunit alpha (Homo sapiens). The following applies: at 1 µM.
The target in experiment [18] is T5, Inhibitor of nuclear factor kappa-B kinase subunit beta (Homo sapiens) (UniProt O14920).
T5 sequence (whole entry): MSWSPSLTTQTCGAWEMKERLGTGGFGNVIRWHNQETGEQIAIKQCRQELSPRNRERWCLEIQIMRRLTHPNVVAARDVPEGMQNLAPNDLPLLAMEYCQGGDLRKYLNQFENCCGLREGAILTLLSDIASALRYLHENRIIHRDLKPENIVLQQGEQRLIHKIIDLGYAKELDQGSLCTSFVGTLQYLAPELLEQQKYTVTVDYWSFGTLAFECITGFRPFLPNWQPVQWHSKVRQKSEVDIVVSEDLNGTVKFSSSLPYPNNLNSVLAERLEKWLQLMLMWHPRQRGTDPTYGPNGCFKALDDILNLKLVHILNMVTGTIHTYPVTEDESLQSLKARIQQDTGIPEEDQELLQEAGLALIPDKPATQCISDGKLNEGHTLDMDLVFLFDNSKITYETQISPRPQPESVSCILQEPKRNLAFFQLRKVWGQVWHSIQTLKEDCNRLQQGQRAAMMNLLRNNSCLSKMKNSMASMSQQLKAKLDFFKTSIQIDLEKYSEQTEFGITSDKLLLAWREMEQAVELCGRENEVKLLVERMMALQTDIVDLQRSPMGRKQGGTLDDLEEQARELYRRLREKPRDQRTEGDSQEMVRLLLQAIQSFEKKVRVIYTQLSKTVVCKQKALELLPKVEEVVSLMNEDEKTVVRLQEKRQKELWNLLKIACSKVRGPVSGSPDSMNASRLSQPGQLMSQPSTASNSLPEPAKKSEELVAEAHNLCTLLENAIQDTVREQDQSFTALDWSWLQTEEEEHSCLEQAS
The settings on record: at 0.1 µM.

Experiment [19] has as its target T5, Inhibitor of nuclear factor kappa-B kinase subunit beta (Homo sapiens). The following applies: at 1 µM.
The target in experiment [20] is T6, Inhibitor of nuclear factor kappa-B kinase subunit epsilon (Homo sapiens) (UniProt Q14164).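 Note: mean inhibition of IKKε reported, from the GSK PKIS dataset.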
T6 sequence (whole entry): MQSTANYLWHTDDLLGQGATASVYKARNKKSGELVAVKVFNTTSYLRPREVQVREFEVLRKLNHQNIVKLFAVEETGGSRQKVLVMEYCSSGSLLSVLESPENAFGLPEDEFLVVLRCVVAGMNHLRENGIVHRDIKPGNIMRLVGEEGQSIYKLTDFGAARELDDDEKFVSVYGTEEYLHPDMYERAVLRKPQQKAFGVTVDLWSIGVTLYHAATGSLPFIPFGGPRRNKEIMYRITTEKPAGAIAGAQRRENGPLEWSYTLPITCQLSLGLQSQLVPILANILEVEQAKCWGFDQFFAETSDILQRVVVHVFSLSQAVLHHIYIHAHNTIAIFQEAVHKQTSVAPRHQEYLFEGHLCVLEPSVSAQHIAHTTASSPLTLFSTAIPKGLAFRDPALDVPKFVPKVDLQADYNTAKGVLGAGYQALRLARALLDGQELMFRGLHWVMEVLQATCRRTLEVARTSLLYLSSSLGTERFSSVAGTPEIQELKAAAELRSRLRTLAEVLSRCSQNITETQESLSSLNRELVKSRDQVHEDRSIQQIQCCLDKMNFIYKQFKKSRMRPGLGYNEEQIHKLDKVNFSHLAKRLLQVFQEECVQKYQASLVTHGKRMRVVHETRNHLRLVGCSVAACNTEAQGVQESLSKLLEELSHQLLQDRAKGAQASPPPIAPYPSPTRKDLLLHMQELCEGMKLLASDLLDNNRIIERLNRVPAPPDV
The settings on record: at 0.1 µM.

Sequence of Sphingosine kinase 1 (Homo sapiens) (Q9NYA1 whole entry): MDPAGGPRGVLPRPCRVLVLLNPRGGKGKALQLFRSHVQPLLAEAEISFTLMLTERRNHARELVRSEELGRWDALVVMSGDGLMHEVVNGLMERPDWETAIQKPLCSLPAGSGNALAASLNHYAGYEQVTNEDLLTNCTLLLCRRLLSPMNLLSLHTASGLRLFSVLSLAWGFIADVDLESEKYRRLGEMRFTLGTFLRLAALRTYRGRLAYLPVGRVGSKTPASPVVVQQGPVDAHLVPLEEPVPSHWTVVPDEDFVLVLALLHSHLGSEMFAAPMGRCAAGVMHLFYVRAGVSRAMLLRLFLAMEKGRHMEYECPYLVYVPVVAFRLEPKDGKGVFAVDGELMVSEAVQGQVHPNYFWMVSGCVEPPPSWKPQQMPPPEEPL
Sequence of SRSF protein kinase 1 (Homo sapiens) (Q96SB4 whole entry): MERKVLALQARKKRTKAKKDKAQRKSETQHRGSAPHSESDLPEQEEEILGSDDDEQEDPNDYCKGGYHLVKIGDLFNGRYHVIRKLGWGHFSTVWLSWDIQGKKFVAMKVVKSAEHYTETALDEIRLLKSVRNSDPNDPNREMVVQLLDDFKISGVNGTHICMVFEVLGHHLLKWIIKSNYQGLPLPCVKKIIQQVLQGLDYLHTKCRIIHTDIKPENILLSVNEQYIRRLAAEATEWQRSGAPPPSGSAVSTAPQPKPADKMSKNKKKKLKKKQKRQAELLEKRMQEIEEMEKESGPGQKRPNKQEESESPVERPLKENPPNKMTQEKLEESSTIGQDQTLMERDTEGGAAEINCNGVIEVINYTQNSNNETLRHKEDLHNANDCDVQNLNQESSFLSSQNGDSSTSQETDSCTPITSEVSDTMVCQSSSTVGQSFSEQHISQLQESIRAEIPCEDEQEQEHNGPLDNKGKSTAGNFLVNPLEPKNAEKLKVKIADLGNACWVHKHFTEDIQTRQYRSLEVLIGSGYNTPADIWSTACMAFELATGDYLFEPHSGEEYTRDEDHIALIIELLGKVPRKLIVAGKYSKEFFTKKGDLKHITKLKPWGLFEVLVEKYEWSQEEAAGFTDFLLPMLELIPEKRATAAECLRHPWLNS
Sequence of Phosphatidylinositol 4-kinase beta (Homo sapiens) (Q9UBF8 2-816 limits assumed): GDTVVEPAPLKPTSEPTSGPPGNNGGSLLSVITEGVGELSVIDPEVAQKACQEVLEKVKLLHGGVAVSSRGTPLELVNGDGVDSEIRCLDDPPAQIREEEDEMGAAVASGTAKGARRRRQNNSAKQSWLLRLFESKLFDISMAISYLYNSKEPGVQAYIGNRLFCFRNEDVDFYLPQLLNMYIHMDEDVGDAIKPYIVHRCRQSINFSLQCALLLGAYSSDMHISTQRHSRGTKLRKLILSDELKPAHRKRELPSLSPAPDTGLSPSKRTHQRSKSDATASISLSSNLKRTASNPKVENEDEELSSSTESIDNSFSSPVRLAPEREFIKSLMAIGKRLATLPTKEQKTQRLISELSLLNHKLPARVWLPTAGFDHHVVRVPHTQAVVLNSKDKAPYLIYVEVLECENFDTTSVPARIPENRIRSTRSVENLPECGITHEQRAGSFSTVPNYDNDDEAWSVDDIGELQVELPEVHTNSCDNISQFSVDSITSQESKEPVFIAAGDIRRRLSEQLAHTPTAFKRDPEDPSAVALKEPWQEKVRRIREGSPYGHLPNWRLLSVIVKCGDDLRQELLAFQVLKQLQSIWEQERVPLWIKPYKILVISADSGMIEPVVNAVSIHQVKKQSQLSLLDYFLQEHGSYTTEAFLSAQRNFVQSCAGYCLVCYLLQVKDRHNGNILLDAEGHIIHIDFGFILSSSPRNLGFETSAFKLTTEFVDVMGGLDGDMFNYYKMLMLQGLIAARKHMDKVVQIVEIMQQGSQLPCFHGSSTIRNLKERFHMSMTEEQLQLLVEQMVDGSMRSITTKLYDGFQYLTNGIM
Sequence of Casein kinase II subunit alpha (Homo sapiens) (P68400 whole entry, looked up): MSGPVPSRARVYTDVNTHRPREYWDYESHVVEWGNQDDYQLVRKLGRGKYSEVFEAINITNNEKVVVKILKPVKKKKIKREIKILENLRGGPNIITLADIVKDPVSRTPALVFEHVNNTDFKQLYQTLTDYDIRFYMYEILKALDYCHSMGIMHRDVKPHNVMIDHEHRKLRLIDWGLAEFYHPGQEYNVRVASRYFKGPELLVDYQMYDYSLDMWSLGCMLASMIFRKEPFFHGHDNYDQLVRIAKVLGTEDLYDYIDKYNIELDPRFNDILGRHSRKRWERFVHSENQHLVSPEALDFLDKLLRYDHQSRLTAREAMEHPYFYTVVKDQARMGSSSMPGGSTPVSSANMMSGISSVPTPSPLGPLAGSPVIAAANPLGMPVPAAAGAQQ
Sequence of Phosphatidylinositol 4,5-bisphosphate 3-kinase catalytic subunit alpha isoform (Homo sapiens) (P42336 whole entry, canonical isoform): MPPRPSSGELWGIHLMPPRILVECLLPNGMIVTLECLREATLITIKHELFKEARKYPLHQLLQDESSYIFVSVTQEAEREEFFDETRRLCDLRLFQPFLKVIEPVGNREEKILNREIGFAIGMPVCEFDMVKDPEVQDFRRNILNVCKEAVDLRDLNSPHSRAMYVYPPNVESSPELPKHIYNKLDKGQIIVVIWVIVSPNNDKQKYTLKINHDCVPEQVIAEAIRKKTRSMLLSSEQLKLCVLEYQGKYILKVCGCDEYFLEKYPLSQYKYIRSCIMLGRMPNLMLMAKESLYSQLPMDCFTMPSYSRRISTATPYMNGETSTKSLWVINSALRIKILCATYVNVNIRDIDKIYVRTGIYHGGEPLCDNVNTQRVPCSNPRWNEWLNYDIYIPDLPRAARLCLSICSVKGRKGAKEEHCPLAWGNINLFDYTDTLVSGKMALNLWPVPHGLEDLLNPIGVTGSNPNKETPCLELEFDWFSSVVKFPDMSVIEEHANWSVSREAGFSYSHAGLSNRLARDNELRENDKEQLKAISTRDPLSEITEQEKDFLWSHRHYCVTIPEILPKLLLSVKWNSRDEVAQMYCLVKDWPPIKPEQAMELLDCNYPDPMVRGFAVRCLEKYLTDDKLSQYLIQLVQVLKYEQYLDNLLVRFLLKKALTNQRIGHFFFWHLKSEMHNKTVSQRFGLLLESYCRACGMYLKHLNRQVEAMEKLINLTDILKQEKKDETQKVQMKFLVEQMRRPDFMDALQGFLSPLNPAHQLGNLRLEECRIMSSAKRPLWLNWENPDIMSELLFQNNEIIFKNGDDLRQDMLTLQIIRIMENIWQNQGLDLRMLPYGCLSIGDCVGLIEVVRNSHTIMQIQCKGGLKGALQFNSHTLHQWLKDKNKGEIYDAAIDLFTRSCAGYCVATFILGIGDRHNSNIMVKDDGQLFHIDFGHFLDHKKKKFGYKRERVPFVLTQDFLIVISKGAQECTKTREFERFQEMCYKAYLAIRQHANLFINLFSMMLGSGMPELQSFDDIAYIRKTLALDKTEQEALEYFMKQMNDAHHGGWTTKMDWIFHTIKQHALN

Consider `CS(=O)(=O)CCNCc1ccc(-c2ccc3ncnc(Nc4ccc(OCc5ccccc5)cc4)c3c2)o1`, for which the inhibition (usually the relative decrease from the control value, in per cent) in [1] is 2.57%; in experiment [2], -2.16%; in [3], -2.56%; in experiment [4], 2.93%; in experiment [5] it was 4.79%; in experiment [6] it was 0.74%. Moreover, the inhibition was 2.65% in [7]; 0.91% in [8]; 0.45% in experiment [9]; -0.6% in [10]; -3.83% in [11]; -0.85% in experiment [12]. For the same molecule, the inhibition was 0.16% in experiment [13]; 9.29% in [14]; 3.86% in experiment [15]; 4.92% in [16]; 3.98% in experiment [17]; 5.26% in experiment [18]. Besides, the inhibition in experiment [19] was 5.3%; in experiment [20], 5.66%.
On to `N#Cc1cccc(Nc2ncc(-c3ccccc3)o2)c1`, for which the inhibition in experiment [1] is 1.79%; in experiment [2] it was -1.82%; in [3] it was 0.42%; in experiment [4], 0.88%; in experiment [5], -1.04%; in experiment [6], -0.63%. Besides, the inhibition in experiment [7] is -0.04%; in experiment [8], -0.3%; in experiment [9] it was -1.82%; in experiment [10], 1.65%; in [11], -2.86%; in experiment [12], 0.09%. For the same molecule, the inhibition in experiment [13] was -1.96%; in experiment [14], 2.39%; in [15], 11.7%; in experiment [16], 5.02%; in experiment [17], 3.79%; in experiment [18], 3.29%. Besides, the inhibition was determined as 5.96% in experiment [19] and 5.55% in experiment [20].
Consider `CN(C)CCNC(=O)Nc1ccc(N(C)c2ccnc(Nc3ccc(CS(C)(=O)=O)cc3)n2)cc1`, for which the inhibition in [1] was 2.24%; in [2], -1.44%; in [3], -2.68%; in [4], 2.6%; in experiment [5] it was 3.13%; in experiment [6], 2.63%. Besides, the inhibition in [7] is 5.9%; in experiment [8], 2.65%; in experiment [9], 15.7%; in experiment [10] it was 0.26%; in experiment [11], -1.23%; in experiment [12] it was -0.06%. The inhibition is 2.33% in experiment [13]; 2.94% in experiment [14]; 0.31% in experiment [15]; 2.05% in experiment [16]; 0.39% in experiment [17]; 7.67% in experiment [18]. Further, the results for the inhibition in experiment [19] and in experiment [20] were 1.94% and 3.33%, respectively.

Values taken from ChEMBL document CHEMBL1961873, “Compounds: GSK PKIS; Assays: Nanosyn kinase panel” (2012).
